Where a name gives a salt, the structure may show the parent alone. ± gives the standard deviation of the averaged measurements.
Test system: A549
Experiment: relative viability (normalised to negative control = 1, bortezomib = 0) (fraction); higher = less cytotoxic
Conditions: inflammatory serum-free RHB-A with cytokines + LPS, 5 d + 24 h CellTiter-Blue
[1] = compound 30 nM, GSK126 pretreatment: 5 uM GSK126
[2] = compound 30 nM, GSK126 pretreatment: none (vehicle)
[3] = compound 300 nM, GSK126 pretreatment: 5 uM GSK126
[4] = compound 300 nM, GSK126 pretreatment: none (vehicle)

| Compound | relative viability [1] | relative viability [2] | relative viability [3] | relative viability [4] |
| --- | --- | --- | --- | --- |
| Cc1cc(C(=O)NOCCO)c(Nc2ccc(I)cc2F)n(C)c1=O | 0.137 ± 0.0076 | 0.158 ± 0.004 | 0.0557 ± 0.021 | 0.0366 ± 0.01 |
| CC(=O)O[C@]1(C(C)=O)CC[C@H]2[C@@H]3C=C(C)C4=CC(=O)CC[C@]4(C)[C@H]3CC[C@@]21C [Megestrol acetate] | 1.35 ± 0.04 | 1.21 ± 0.14 | 1.48 ± 0.078 | 1.55 ± 0.085 |
| CNC(=O)c1ccccc1Sc1ccc2c(/C=C/c3ccccn3)n[nH]c2c1 | 0.898 ± 0.013 | 0.875 ± 0.039 | 0.835 ± 0.13 | 0.891 ± 0.063 |
| CCCS(=O)(=O)Nc1ccc(F)c(C(=O)c2c[nH]c3ncc(Cl)cc23)c1F | 0.771 ± 0.062 | 0.725 ± 0.028 | 0.851 ± 0.19 | 1.02 ± 0.074 |
| Cc1ccc(Nc2nccc(N(C)c3ccc4c(C)n(C)nc4c3)n2)cc1S(N)(=O)=O [Pazopanib Hydrochloride] | 0.972 ± 0.12 | 0.935 ± 0.081 | 1.11 ± 0.096 | 1.09 ± 0.12 |
| C=CC(=O)Nc1cccc(Oc2nc(Nc3ccc(N4CCN(C)CC4)cc3OC)ncc2Cl)c1 | 0.978 ± 0.051 | 0.897 ± 0.034 | 0.782 ± 0.086 | 0.87 ± 0.095 |
| C[S+]([O-])c1ccc(-c2nc(-c3ccc(F)cc3)c(-c3ccncc3)[nH]2)cc1 (stereo not given) | 1.03 ± 0.22 | 0.902 ± 0.11 | 1.3 ± 0.14 | 1.14 ± 0.13 |
| N#CCNC(=O)c1ccc(-c2ccnc(Nc3ccc(N4CCOCC4)cc3)n2)cc1 | 0.933 ± 0.027 | 0.961 ± 0.042 | 1.22 ± 0.083 | 1.4 ± 0.038 |
| C#CCC(Cc1cnc2nc(N)nc(N)c2n1)c1ccc(C(=O)N[C@@H](CCC(=O)O)C(=O)O)cc1 (stereo not given in full) [pralatrexate] | 0.878 ± 0.027 | 0.859 ± 0.075 | 0.765 ± 0.068 | 0.896 ± 0.06 |
| O=C(NC[C@H](O)CO)c1ccncc1Nc1ccc(I)cc1F | 0.247 ± 0.056 | 0.352 ± 0.0078 | 0.126 ± 0.019 | 0.159 ± 0.025 |

From the supplement of paper PMC6279402
